Screening data: PubChem, several laboratories
Only some compounds are listed: those with a hit (about 22% of all), similar ones and a draw of the others.
CYP2C9 activ – activators of human CYP2C9; P11712; recombinant CYP2C9, luciferin-H conversion, luminescence; stronger effect = higher value; factor 1 = untreated enzyme, 0 = blocked; activation factor at 5 µM; 1.4% of 96,000 active;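 active = activation factor of 2 or more for CYP2C9 at a 5 µM dose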
Target sequence (P11712 whole entry, looked up): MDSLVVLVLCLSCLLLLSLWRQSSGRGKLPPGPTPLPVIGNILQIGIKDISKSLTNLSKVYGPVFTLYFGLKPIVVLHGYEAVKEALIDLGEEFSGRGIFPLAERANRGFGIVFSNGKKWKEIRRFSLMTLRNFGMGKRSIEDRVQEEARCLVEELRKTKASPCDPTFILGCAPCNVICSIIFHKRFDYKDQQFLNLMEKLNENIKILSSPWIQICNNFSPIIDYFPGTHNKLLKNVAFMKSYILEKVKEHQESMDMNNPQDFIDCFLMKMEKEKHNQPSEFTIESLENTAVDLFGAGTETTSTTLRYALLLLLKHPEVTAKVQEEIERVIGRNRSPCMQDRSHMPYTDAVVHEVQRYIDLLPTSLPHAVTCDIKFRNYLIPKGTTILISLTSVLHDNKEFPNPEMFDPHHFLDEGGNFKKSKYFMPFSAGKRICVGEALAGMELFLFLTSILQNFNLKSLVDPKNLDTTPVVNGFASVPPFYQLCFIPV
CYP2C19 activ – cytochrome P450 2C19 (human) activation | P33261 | 96,000 tested, under 10 active | activation factor at 5 µM | recombinant CYP2C19, luciferin-H EGE luminescence; stronger effect = higher value; 0 = fully inhibited enzyme, 1 = untreated enzyme | AID 1025;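 active = activation factor of at least 2 at 5 µM in the primary screen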
Measles CPE – protection of cells from measles virus | Measles virus-infected cells, CPE protection, absorbance | protection (pct of control), % at 4 µM | 1.5% of 140,000 active; in the data active = protection mostly above about 24%, no sharp cut-off; inactive = mostly below about 26%
CYP2C9 inhib – inhibitors of human CYP2C9. 20% of 96,000 active. P11712. CYP2C9 Supersomes, luciferin-H conversion, luminescence. inhibition, % at 5 µM. AID 777;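 active = blocking of liver enzyme CYP2C9 beyond about 50% at 5 µM, limit read from the data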
CYP2C19 inhib – human CYP2C19 inhibition | P33261 | CYP2C19 Supersomes, luciferin-H EGE luminescence, 30 min | inhibition, % at 5 µM | 21% of 96,000 active | AID 778;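 active = CYP2C19 inhibition above a set limit at 5 µM in the primary screen, cut at about 50% in these data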
Numbers stand for hits; - = inactive; . = no result shown.

SMILES | CYP2C9 activ | CYP2C19 activ | Measles CPE | CYP2C9 inhib | CYP2C19 inhib
O=C(COC(=O)Cc1ccsc1)NC1CCCCCC1 | - | - | - | - | 73.8
COc1ccc(Nc2nc(-c3sc(N)nc3C)cs2)cc1 | - | - | - | 80 | 78
CN(C(=O)COC(=O)CCc1c[nH]c2ccccc12)C(c1ccccc1)c1ccccc1 | . | . | - | . | .
Cn1ncc(C#N)c1NC(=O)C1CC(c2ccc(Cl)c(Cl)c2)=NO1 (centres undefined) | - | - | - | 51 | 85
COc1ccc(N=C2C(=O)N3c4c(cccc42)C(C)=CC3(C)C)cc1 | . | . | - | . | .
CCCS(=O)(=O)c1c(S(=O)(=O)CCC)c2c(N)cccn2c1C(=O)c1ccc(Br)cc1 | . | . | - | . | .
CCC(c1nnnn1C(C)(C)CC)N(CCN1CCOCC1)Cc1cc2cc(C)ccc2[nH]c1=O (centres undefined) | - | - | - | - | 82
CC(C)(C)N1CC(c2nc3ccccc3n2Cc2ccccc2)CC1=O (centres undefined) | - | - | - | 78.8 | -
Cc1cc(C(=O)OCC(=O)N2c3ccccc3CC2C)c(C)o1 (centres undefined) | - | - | - | - | 75
COc1nc(C#N)nc(N(C)C)n1 | - | - | - | - | -
CC1=CC(=O)N(c2cccc(C(F)(F)F)c2)C1c1ccc(Cl)cc1 (centres undefined) | - | - | - | - | 70
Cc1ccc(C(=O)NNC(=O)c2cccc(S(=O)(=O)N3CCN(c4ccccc4)CC3)c2)cc1 | . | . | - | . | .
COc1cc(/C=N/S(=O)(=O)CCc2ccccc2)cc(OC)c1O | . | . | - | . | .
COc1ccc(CNC(=O)CSc2nc3ccc(N)cc3s2)cc1 | . | . | - | . | .
Cc1ccc(Cl)cc1NC(=O)COC(=O)C12CC3CC(CC(C3)C1)C2 | - | - | - | - | -
Cc1cc(-c2c(C)[nH]n(-c3ccccc3)c2=O)n(-c2ccccc2)n1 | - | - | - | 80.9 | -
Cc1nc2cc3nc(C(F)(F)F)[nH]c3cc2[nH]1 | . | . | - | . | .
COc1ccc(NC(=O)N2CCN(c3cccc(C(F)(F)F)c3)CC2)cc1 | - | - | - | - | -
CCCc1cc(=O)[nH]c(Nc2ccc(O)cc2)n1 | - | - | - | - | -
Cc1sc(NC(=O)Cc2ccc3c(c2)OCO3)nc1-c1ccc2c(c1)CCN2C(=O)c1cccc(F)c1 | . | . | 53.4 | . | .
CCOc1ccc(NC(=O)CN(c2ccc([N+](=O)[O-])cc2)S(=O)(=O)c2ccccc2)cc1 | . | . | - | . | .
Cc1ccc(OCc2nc(-c3ccc(-n4cccc4)cc3)no2)cc1C | - | - | - | - | -
O=C(CNc1ccc(Br)cc1)c1ccccc1 | - | - | - | - | 76.6
COc1ccccc1NC(=O)Cn1cnc2c(cnn2-c2ccc(C)c(C)c2)c1=O | - | - | - | - | -
COc1cc(C2CC(=O)N3CN(c4ccccc4C)CSC3=C2C#N)cc(OC)c1OC (centres undefined) | - | - | - | 64 | -
SMILES | CYP2C9 activ | CYP2C19 activ | Measles CPE | CYP2C9 inhib | CYP2C19 inhib
COc1cccc(-n2nc3c(=O)n(Cc4ccccc4Cl)nc(C)c3c2C)c1 | . | . | - | . | .
CCOC(=O)c1ccc(NC(=O)CC2C(=O)N(c3ccc(F)cc3)C(=O)N2CCC(C)C)cc1 (centres undefined) | - | - | - | - | 54
COC(=O)c1ccc(C)c(NC(=O)CCc2cc(OC)c(OC)c(OC)c2)c1 | . | . | - | . | .
COC(=O)C1=C(C)NC2=C(C(=O)CCC2)C1c1cn(Cc2ccc(Cl)cc2Cl)nc1-c1ccccc1 (centres undefined) | - | - | - | 73.0 | 52.8
O=C(Nc1ccc2c(c1)OCCO2)C1CCN(c2nnnn2-c2ccccc2)CC1 | - | - | - | - | -
CN(C)S(=O)(=O)c1cccc(C(=O)Nc2ccccc2Cl)c1 | - | - | - | - | -
Cc1cc(NCCCN2CCOCC2)n2ncc(-c3ccccc3)c2n1 | - | - | - | 88 | -
COc1ccc(N2CCN(C(=O)C(C)(C)Oc3ccc(Cl)cc3)CC2)cc1 | - | - | - | 89.8 | 73.8
CCOC(=O)NC(NCCc1ccccc1)(C(F)(F)F)C(F)(F)F | - | - | - | 53.4 | 63.4
CCCCC(=O)Nc1ccc(C(=O)N2CCN(c3ccccc3OC)CC2)cc1 | - | - | - | 77.4 | 57.2
O=C(NCc1ccco1)c1ccc(CS(=O)(=O)c2cccc(C(F)(F)F)c2)o1 | - | - | . | - | -
O=C(CCCCn1c(=O)c2ccccc2n(CC(=O)NC2CCCC2)c1=O)NC1CCCC1 | - | - | 88 | 62 | -
CCOc1ccc2c(c1)c(C(C)=O)c(C)n2-c1ccccc1 | - | - | - | 99.0 | 99.0
COc1ccc(C)cc1NC(=O)CC(O)(C(F)(F)F)C(F)(F)F | - | - | - | - | 62
Cc1ccc(S(=O)(=O)c2c(N)n(Cc3ccco3)c3nc4ccccc4nc23)cc1C | - | - | - | 64.9 | 54.5
CCc1c(C)nc(SCCOc2ccc(OC(C)C)cc2)[nH]c1=O | - | - | - | - | -
Cc1ccc(CNC(=O)CCNS(=O)(=O)c2ccc(C)cc2)cc1 | - | - | - | - | -
CCOc1cc(-c2nc(-c3ccccc3)c(-c3cc([N+](=O)[O-])ccc3C)[nH]2)ccc1O | - | - | - | 57 | -
CCCc1nnc(SCC(=O)Nc2ccc(OCC)cc2)n1N | - | - | - | - | -
CN1CCN(C(=O)C2(NC(=O)Nc3ccccc3Cl)CCCCC2)CC1 | . | . | - | . | .
CCOC(=O)Cc1csc(NC(=O)CSc2nc3sc(C(=O)O)c(C)c3c(=O)[nH]2)n1 | - | - | - | 84 | -
COc1ccc(OC)c(S(=O)(=O)N2CCC(C(=O)Nc3cccc(C)c3C)CC2)c1 | 2.5 | - | - | - | -
Cc1c(C=O)c(C=O)c(C)n1Cc1ccccc1 | - | - | - | - | 62
Cc1ccccc1OCC(=O)Nc1ccc2c(c1)C(=O)c1ccccc1C2=O | . | . | - | . | .
CC(=O)c1ccc(OCC(O)Cn2nnc3ccccc32)cc1 (centres undefined) | - | - | - | 71.7 | 76.0
SMILES | CYP2C9 activ | CYP2C19 activ | Measles CPE | CYP2C9 inhib | CYP2C19 inhib
CC(C)NC(=S)NCc1cccnc1 | . | . | 51 | . | .
CC(C)CC(=O)NC(=S)Nc1nc(-c2cccc3ccccc23)cs1 | - | - | - | 57 | -
CCOc1ccc(NC(=O)c2ccco2)c([N+](=O)[O-])c1 | . | . | - | . | .
COc1cccc(N2CCN(Cc3nc(N)nc(N4CCCc5ccccc54)n3)CC2)c1 | - | - | - | - | -
CCOC(=O)Cn1nnnc1C(CC)N(Cc1cccs1)Cc1cc2ccc(OC)cc2[nH]c1=O (centres undefined) | - | - | - | 91.0 | 95.7
Nc1ccccc1C(=O)N/N=C1\C2CN3CCN(C2)CC1(c1ccccc1)C3 | . | . | - | . | .
O=C(NNC(=O)c1ccccc1Br)c1cccc(Cl)c1 | 3.1 | - | - | - | -
COc1ccc(C(=O)Nc2cccc(NC(C)=O)c2)cc1OC | . | . | - | . | .
Cc1cc(C)c(S(=O)(=O)Nc2ccc(O)c(Sc3ncn[nH]3)c2)c(C)c1 | . | . | - | . | .
CN(Cc1ccccc1)C(=O)c1ccc2c(c1)OCCO2 | - | - | - | - | 83.6
O=C(CS(=O)(=O)c1c[nH]c2ccccc12)Nc1ccc2c(c1)OCCO2 | - | - | - | - | 68
CN(C)CCCN(C(=O)c1ccc2c(c1)CCCC2)c1nc2ccc(Cl)cc2s1 | . | . | - | . | .
COc1cc(C2C(C#N)=C(N)N(Nc3ccccc3)C3=C2C(=O)CC(C)(C)C3)ccc1OCc1cccc(F)c1 (centres undefined) | - | - | - | 96 | 68
Cn1c(CNC(=O)c2cccs2)nnc1SCC(=O)Nc1ccccc1 | . | . | - | . | .
CC1(C)C2CCC1(CS(=O)(=O)Nc1ccc(S(=O)(=O)NC3CCCCC3)cc1)C(=O)C2 (centres undefined) | . | . | - | . | .
Cc1cc(C)n(C(=O)C2CCCN2S(=O)(=O)c2ccc(Cl)cc2)n1 (centres undefined) | - | - | - | - | -
